Assay outcomes deposited in PubChem by Broad Institute.
Not all results are given here.
aSyn UTR act: Activators via SNCA 5'UTR binding, MLPCN | alpha-synuclein 5'UTR reporter, activators screen | activity score, % (tested at 7.5 µM), hits read low | 300,000 compounds, 7.1% hits; in the data active means activity score below about -60%
Large screens that a line does not name were inactive.

COc1cc(/C=C/c2ccc3cccc(O)c3n2)ccc1O	aSyn UTR act -67
Cc1c(CC(=O)N[C@H](C(=O)O)C(C)C)c(=O)oc2cc3c(cc12)CCC(C)(C)O3	aSyn UTR act -110
CN(C)CCCN(C(=O)c1ccco1)c1nc(-c2ccc(Cl)cc2)cs1	aSyn UTR act -75
COc1ccc(CNC(=S)N/N=C(/C)c2ccccc2)cc1	aSyn UTR act -107.0
COc1cccc(/C=N/NC(=O)C(=O)Nc2ccccc2OC(F)(F)C(F)F)c1O	none
Cc1c(C(=O)Nc2nc3ccccc3[nH]2)oc2ccccc12	aSyn UTR act -257.6
CCC1CCC(C(=O)NC(C(=O)Nc2ccc3c(c2)OCCO3)C(C)C)CC1 (stereo not drawn)	aSyn UTR act -84
CC(=O)C(Sc1nn(C)c(=S)s1)C(=O)Nc1ccccc1 (stereo not drawn)	aSyn UTR act -99
COc1cccc(COc2ccc3ccc(=O)oc3c2)c1	aSyn UTR act -139
COCC(C)NC(=O)CCc1nnc(C2(c3ccc(Cl)cc3)CCC2)o1 (stereo not drawn)	aSyn UTR act -81.4
N#Cc1ccsc1NC(=O)COc1ccc(-c2nnco2)cc1	aSyn UTR act -96
CCC(=O)Nc1nc(-c2ccc3c(c2)CC(C)N3S(C)(=O)=O)cs1 (stereo not drawn)	aSyn UTR act -70.0
Cc1ccccc1NC(=O)N1CCc2ccccc2C1	aSyn UTR act -80
COc1ccc(C(=O)N=c2sc3c(C)ccc(OC)c3n2C)cc1	aSyn UTR act -115
COc1ccccc1C1=NN(C(=S)Nc2ccccc2)C(c2ccco2)C1 (stereo not drawn)	aSyn UTR act -154
Cc1ccc(C(=O)n2c(N)nc3ccccc32)cc1	none
COC(=O)c1sc2nc3c(cc2c1N)COC(C)(C)C3	aSyn UTR act -131
Cn1c(C(C#N)C(=O)c2ccco2)nc2ccccc21 (stereo not drawn)	aSyn UTR act -125
CC(=O)NC(=C(Cl)Cl)S(=O)(=O)c1ccccc1	aSyn UTR act -136.6
COc1ccc(Cn2c(SCc3ccccc3C)nc3cc(OC)c(OC)cc3c2=N)cc1	none
Cc1cc(/C=N/Nc2ccc([N+](=O)[O-])cn2)c(C)n1-c1ccccc1	aSyn UTR act -137
Cc1ccc(C(=O)N=c2sccn2C)cc1S(=O)(=O)N1CCOCC1	aSyn UTR act -160
CC(C)n1c(/C=C/c2ccccc2)nc2ccccc21	aSyn UTR act -118
CCC1C(=O)n2nc(-c3ccccc3)cc2N=C1C (stereo not drawn)	aSyn UTR act -143.4
O=C(/C=C/c1cccs1)c1ccc(NC(=O)c2cccc(Br)c2)cc1	aSyn UTR act -85
Cc1ccc(C(=O)Nc2cccc(Oc3ccccc3)c2)o1	aSyn UTR act -126
Cc1nc2cc(NC(=O)N3CCC(c4ccccc4)C3)ccc2n1C (stereo not drawn)	aSyn UTR act -103.8
c1ccc2c(NCCc3c[nH]c4ccccc34)c3ccccc3nc2c1	aSyn UTR act -549
CC1CN(C(=O)c2ccccc2)C(=Nc2cccc(S(=O)(=O)N(C)C)c2)S1 (stereo not drawn)	none
O=C(/C=C/c1cnc2ccccc2n1)NC12CC3CC(CC(C3)C1)C2	aSyn UTR act -140
COC(=O)c1cc(=O)n(Cc2ccc3c(c2)OCO3)c(=Nc2ccc(F)c(Cl)c2)s1	aSyn UTR act -65.6
O=C(c1ccc(COc2ccc(Cl)cc2Cl)o1)N1CCCC1	aSyn UTR act -63
Cc1cc(C)cc(C(=O)N2CC(=O)Nc3ccccc32)c1	none
Clc1ccc(SCc2cn3ccccc3n2)cc1	aSyn UTR act -148.1
Cc1nc2c(-c3ccc(Cl)cc3)c(C)[nH]n2c(=O)c1Cc1ccccc1	none
CC(OC(=O)c1ccc2c(c1)OCCO2)C(=O)c1ccccc1 (stereo not drawn)	aSyn UTR act -133.1
Cc1sc2ncnc(SCC(=O)c3cccs3)c2c1C	aSyn UTR act -73
CC(C)c1ccc(OCc2ccc(C(=O)N(C)C)o2)cc1	aSyn UTR act -171.2
Cc1ccc2nc(CCc3ccc(N)cc3)[nH]c2c1	aSyn UTR act -136
N/C(=N\NC(=O)Nc1ccc(Cl)cc1)c1ccccn1	aSyn UTR act -114
Cc1cc(Nc2nc3ccccc3nc2Cl)n(-c2ccccc2)n1	aSyn UTR act -88
COc1cc(OC)cc(C(=O)NCC(=O)Nc2ccc(-c3ccccc3)cc2)c1	aSyn UTR act -195
O=C(CSc1ncnc2ccccc12)N1CCCC1	aSyn UTR act -67
O=C(Nc1ccc2oc(-c3ccccc3F)nc2c1)c1ccc([N+](=O)[O-])o1	aSyn UTR act -142
O=C(NCCc1ccc(Cl)cc1)c1ccc(Br)s1	aSyn UTR act -180
COc1cc(C(=O)N/N=C/c2ccc3c(c2)c2ccccc2n3C)ccc1O	aSyn UTR act -117
Cc1cc(=O)oc2cc(NC(=O)c3cccc(S(=O)(=O)N(C)C)c3)ccc12	aSyn UTR act -112
Cc1ccc(OC(=O)c2cccc(S(=O)(=O)N3CCCC3)c2)c(-n2nc3ccccc3n2)c1	aSyn UTR act -162
Fc1ccc(CSc2nnc(-c3ccco3)o2)cc1	aSyn UTR act -116.9
COc1ccc(Nc2cnn(-c3nc4ccccc4s3)c(=O)c2Cl)cc1	aSyn UTR act -139
COc1ccccc1OCC#CCSc1ncccn1	aSyn UTR act -80.6
COc1cc(/C=C(\C#N)c2nc3ccccc3[nH]2)cc(OC)c1O	aSyn UTR act -99
Cc1ccc(CONC(=O)c2ccccc2)cc1	aSyn UTR act -101
Cc1ccc(C(=O)Nc2ccc3c(c2)ncn3C)cc1	aSyn UTR act -115.0
Brc1ccccc1-n1nnc(-c2cccnc2)n1	aSyn UTR act -76
Clc1ccc(-n2nnc(-c3cccnc3)n2)cc1Cl	aSyn UTR act -157
Cc1ccc(NC(=S)NC(=O)c2ccc(F)cc2)cc1S(=O)(=O)Nc1cccc(Cl)c1	none
COCCOCCn1c(/C=C/c2ccccc2)nc2ccccc21	aSyn UTR act -97
c1ccc(CSc2nnc(-c3ccco3)o2)cc1	aSyn UTR act -96.6
CCC(C)c1ccc(NC(=O)C2CC2)cc1 (stereo not drawn)	aSyn UTR act -73.3
FC(F)Oc1ccc(C2N=C(c3ccccc3)NO2)cc1 (stereo not drawn)	aSyn UTR act -199.0
Cc1ccc2nc(SCC(=O)N3CCOCC3)[nH]c2c1	aSyn UTR act -89.3
O=C(Nc1ccccc1C(=O)Nc1nnc(C(F)(F)F)s1)c1ccccc1	none
CCN(CC)c1ccc(O)c(C=Nc2ccc(C)c(C)c2)c1	aSyn UTR act -76.5
CC(C)c1ccc(-c2nc3ccccc3s2)cc1	none
O=C1NCCN/C1=C\C(=O)c1cccc(Br)c1	aSyn UTR act -62
CC(=O)Nc1nc(-c2ccc3c(c2)CCO3)cs1	aSyn UTR act -124.6
COc1ccccc1CCNC(=O)c1ccoc1C	aSyn UTR act -72
Fc1ccc(-c2csc(Nc3ccccn3)n2)cc1	aSyn UTR act -77
S=C(Nc1ccccc1)Nc1nccs1	aSyn UTR act -177
O=C(Nc1ccc(Nc2ccccc2)cc1)c1cccc(F)c1	aSyn UTR act -265
O=C(Nc1cnc2ccccc2c1)c1cccc(-n2cnnn2)c1	aSyn UTR act -89
c1ccc2c(c1)nnn2-c1ncnc2sccc12	aSyn UTR act -147
CCCNC(=O)c1cc(-c2ccc3c(c2)OCO3)on1	aSyn UTR act -105
CCC(=O)Nc1nc2ccc3nc(C)sc3c2s1	aSyn UTR act -151.4
COc1ccc(NC(=O)c2cnn(-c3ccccc3)c2C)cc1	aSyn UTR act -62
